An excerpt weighted towards active compounds, which were near 1.4% of everything screened.
HePTP inhibitor = human HePTP phosphatase inhibition; P35236; recombinant HePTP phosphatase activity, OD absorbance; inhibition, % at 20 µM; hit rate 0.64% among 110,000; AID 521; in the data active means inhibition above about 50%
Target sequence (P35236 whole entry, looked up): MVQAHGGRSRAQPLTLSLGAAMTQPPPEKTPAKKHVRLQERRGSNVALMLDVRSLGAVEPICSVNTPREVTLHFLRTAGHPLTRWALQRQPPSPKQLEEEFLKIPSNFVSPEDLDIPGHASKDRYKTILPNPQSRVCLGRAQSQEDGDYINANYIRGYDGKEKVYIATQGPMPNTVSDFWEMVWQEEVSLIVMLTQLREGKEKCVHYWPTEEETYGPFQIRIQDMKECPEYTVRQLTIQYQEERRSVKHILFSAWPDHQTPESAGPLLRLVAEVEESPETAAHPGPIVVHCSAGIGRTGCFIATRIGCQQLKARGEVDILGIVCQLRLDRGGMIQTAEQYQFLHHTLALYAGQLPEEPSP
BAP1 block = human BAP1 deubiquitinase inhibition. calls only at 20 µM. hit rate 0.48% among 72,000. recombinant BAP1, Ub-AMC hydrolysis fluorescence kinetic; hits give low values. Q92560;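 active means activity remaining at or below 50% of control, provided the compound also passes the data quality filters; inactive means the rest, including low values that fail the filters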
DUSP1 inh = human dual specificity phosphatase 1 inhibition. P28562. recombinant MKP-1, OMFP hydrolysis fluorescence. inhibition, %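 (compounds tested at a single concentration somewhere between 10 and 100 µM)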. hit rate 0.15% among 65,000. AID 374;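 active means inhibition above about 50%, limit read from the data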
Cdc25B block = inhibitors of human Cdc25B phosphatase. P30305. recombinant Cdc25B, OMFP fluorescence Ex485/Em525. inhibition, %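 (compounds tested at 10 µM final in the well)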. hit rate 0.1% among 65,000. AID 368; in the data active means inhibition above about 50%
PLAP activator = human PLAP activation; hit rate 1.2% among 96,000; P05187; AID 696; purified PLAP enzyme, luminescent substrate read-out; hits give high values; activation fold at 20 µM; in the data active means activation fold above about 2
Large screens that a line does not name were inactive; ! = repeats disagree.

O=C(NC1CC2CCCC(C1)N2Cc1ccco1)NC12CC3CC(CC(C3)C1)C2 (stereo unspecified)	PLAP activator 2.2
C=CCN1C(=O)/C(=C/c2cccc([N+](=O)[O-])c2)C(=O)NC1=S	none (no result: BAP1 block, DUSP1 inh, Cdc25B block, PLAP activator)
Cc1ccc(C)c(NC(=O)CC(C)C2CCCO2)c1 (stereo unspecified)	none (no result: BAP1 block, DUSP1 inh, Cdc25B block, PLAP activator)
O=C(c1cc2ccccc2o1)c1cccs1	none
Cc1cc(Cl)c(S(=O)(=O)N2CCSCC2)cc1OCC(=O)NC1CCCCC1	none (no result: HePTP inhibitor, BAP1 block, DUSP1 inh, Cdc25B block)
C=CCN1C(=O)/C(=C\c2ccc(-c3ccc(C)cc3Br)o2)C(=O)NC1=S	HePTP inhibitor 102 (no result: BAP1 block, DUSP1 inh, Cdc25B block, PLAP activator)
CC1CCc2c(sc3nc(CN4CCOCC4)nc(NS(=O)(=O)c4cccc([N+](=O)[O-])c4)c23)C1 (stereo unspecified)	PLAP activator 2.1 (no result: HePTP inhibitor, BAP1 block, DUSP1 inh, Cdc25B block)
CCOC(=O)c1c(-c2ccc(C)o2)csc1NC(=O)CN1CCOCC1	none (no result: HePTP inhibitor, BAP1 block, DUSP1 inh, Cdc25B block)
Cc1c(C#N)c(N)c(C(=O)c2ccccc2)n1-c1ccccc1	HePTP inhibitor 70 (no result: BAP1 block, DUSP1 inh, Cdc25B block, PLAP activator)
CCOc1ccccc1NC(=O)CN(c1ccc(C)cc1)S(=O)(=O)c1c(C)n[nH]c1C	PLAP activator 2.1
COCCCn1c(Cc2csc(Nc3cccc(Cl)c3)n2)nnc1SCC(=O)OC	PLAP activator 2
COc1ccc(COC(=O)C2=C(C)NC3=C(C(=O)CCC3)C2c2cccc3ccccc23)cc1 (stereo unspecified)	none (no result: BAP1 block, DUSP1 inh, Cdc25B block, PLAP activator)
CCn1c(-c2cc(Br)ccc2O)n[nH]c1=S	none (no result: PLAP activator)
COc1cccc(C2C(C(=O)OCCc3ccccc3)=C(C)NC3=C2C(=O)CCC3)c1OC (stereo unspecified)	none (no result: BAP1 block, DUSP1 inh, Cdc25B block, PLAP activator)
CCCOC(=O)c1ccc(Oc2cn[nH]c2-c2ccc(OCC)cc2O)cc1	none
COC(=O)/C=C(\C)NCCN/C(C)=C/C(=O)OC	HePTP inhibitor 105 (no result: BAP1 block, DUSP1 inh, Cdc25B block, PLAP activator)
Cc1ccc(C(=O)Nc2ccc(-c3nc4cc5ccccc5cc4[nH]3)cc2)cc1[N+](=O)[O-]	HePTP inhibitor 56 (no result: BAP1 block, DUSP1 inh, Cdc25B block, PLAP activator)
Cc1cc(Cl)c2c(c1)[C@]1(C(=O)N2)[C@@H]2C(=O)N(Cc3ccccc3)C(=O)[C@@H]2[C@@H]2CCCN21	none
CN(C)Cc1nc2c(c(=O)[nH]1)C(C)(C)Cc1ccccc1-2	PLAP activator 2.3 (no result: HePTP inhibitor, BAP1 block, DUSP1 inh, Cdc25B block)
Cc1cc2nc(C)n(CCCNC(=O)Nc3ccc(F)cc3)c2cc1C	PLAP activator 2.3 (no result: HePTP inhibitor, BAP1 block, DUSP1 inh, Cdc25B block)
CCCOc1ccc(N2C(=O)CC(N3CCN(C)CC3)C2=O)cc1 (stereo unspecified)	none (no result: BAP1 block, DUSP1 inh, Cdc25B block, PLAP activator)
CCCS(=O)(=O)c1c(S(=O)(=O)CCC)c2cc(-c3ccncc3)ccn2c1C(=O)c1ccc(OC)cc1	none (no result: BAP1 block, DUSP1 inh, Cdc25B block, PLAP activator)
CCOC(=O)c1c(-c2ccc(C)o2)csc1NC(=O)CSc1ncn[nH]1	PLAP activator 2.2 (no result: HePTP inhibitor, BAP1 block, DUSP1 inh, Cdc25B block)
CC(=O)/C=C/c1cccc[n+]1C	none (no result: BAP1 block, DUSP1 inh, Cdc25B block, PLAP activator)
CC1=C(C(=O)OCC(Cl)(Cl)Cl)C(c2ccc(Cl)cc2)NC(=O)N1 (stereo unspecified)	none (no result: BAP1 block, DUSP1 inh, Cdc25B block, PLAP activator)
C=CCN1C(=O)/C(=C\c2ccc(-c3ccc([N+](=O)[O-])cc3)o2)C(=O)NC1=S	HePTP inhibitor 102 (no result: BAP1 block, DUSP1 inh, Cdc25B block, PLAP activator)
O=C(Nc1ccc(-c2cn3ccccc3n2)cc1)c1cccc(Br)c1	HePTP inhibitor 102 (no result: BAP1 block, DUSP1 inh, Cdc25B block, PLAP activator)
C=CCN1C(=O)/C(=C\c2ccc(-c3cccc([N+](=O)[O-])c3)o2)C(=O)NC1=S	HePTP inhibitor 96 (no result: BAP1 block, DUSP1 inh, Cdc25B block, PLAP activator)
CCOC(=O)CSc1nnc(Cc2ccc(OC)cc2)n1-c1ccccc1	none (no result: HePTP inhibitor, BAP1 block, DUSP1 inh, Cdc25B block)
CCOC(=O)c1c2n(c3c(NCc4ccccc4)ncnc13)CCCC2	PLAP activator 2.5
COc1ccc(C(=S)N2CCCC2)c(OC)c1	HePTP inhibitor 94 (no result: BAP1 block, DUSP1 inh, Cdc25B block, PLAP activator)
Fc1ccc(C2=NCCn3cccc32)cc1	none (no result: BAP1 block, DUSP1 inh, Cdc25B block, PLAP activator)
COc1ccc(OC)c(NC(=O)c2c(NC(=O)CNCc3ccco3)sc3c2CCC3)c1	none
COc1ccccc1NS(=O)(=O)c1cc(N2C(=O)C3C4C=C(C)C(C4)C3C2=O)ccc1Cl (stereo unspecified)	none (no result: BAP1 block, DUSP1 inh, Cdc25B block, PLAP activator)
O=C(c1ccccc1)c1nc[nH]c1C(=O)Nc1ccccn1	PLAP activator 2.2
CCOC(=O)N1CCC(NC(=O)C2CCN(C(=O)N3CCOc4ccccc43)CC2)CC1	PLAP activator 2.1
Cc1cc(Cl)c(S(=O)(=O)N2CCCCCC2)cc1OCC(=O)NC1CCCCC1	PLAP activator 2 (no result: HePTP inhibitor, BAP1 block, DUSP1 inh, Cdc25B block)
COC(=O)[C@H](CCSC)NC(=O)Nc1ccc(C)cc1C	PLAP activator 2.7
c1ccc(Nc2nc3ccccc3[nH]2)nc1	PLAP activator 2.2
Cc1cc(Cl)cc(C)c1OCCCCCN1CCOCC1	none (no result: BAP1 block, DUSP1 inh, Cdc25B block, PLAP activator)
COc1cc(-n2nnnc2SCC(=O)N2CCN(c3ccc(F)cc3)CC2)c(OC)cc1Cl	none (not shown: BAP1 block)
Cn1c(CNc2ccccc2O)nc2ccccc21	PLAP activator 2.4
O=C(Nc1nc(-c2ccc(S(=O)(=O)N3CCOCC3)cc2)cs1)c1ccccc1	none (no result: HePTP inhibitor, BAP1 block, DUSP1 inh, Cdc25B block)
Fc1cccc(CSc2nc3ccncc3[nH]2)c1	none (no result: PLAP activator)
O=[N+]([O-])c1cccc(N=Cc2ccc[nH]2)c1	none (no result: BAP1 block, DUSP1 inh, Cdc25B block, PLAP activator)
COc1ccc(Br)cc1C(=O)O	none
OC(COCCC12CC3CC(CC(C3)C1)C2)CN1CCSCC1 (stereo unspecified)	none (no result: BAP1 block, DUSP1 inh, Cdc25B block, PLAP activator)
